Compounds without any hit were thinned out: in the full panel of roughly 83,000, 20% have a hit.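 Results are percent growth after 48 hours of single-concentration exposure. 100 means growth as in untreated cells, lower positive values show inhibition; negative values down to -100 show cell death.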 A number with no mark means an inactive call. Calls of active or inactive are those of the source. Rule for the calls: active = growth percent below 10; inactive = the rest.
Assays:
Assay in all cases: NCI-60 one-dose screen, 48 h (100 = growth as untreated, 0 = no growth, -100 = all killed)
Conditions in all cases: 10 µM unless noted
NCI-H226 lung = test system: NCI-H226 lung
NCI-H322M lung = test system: NCI-H322M lung
HOP-62 NSCLC = test system: HOP-62 NSCLC
NCI-H460 lung = test system: NCI-H460 lung
HOP-92 NSCLC = test system: HOP-92 NSCLC
NCI-H522 lung = test system: NCI-H522 lung
A549/ATCC NSCLC = test system: A549/ATCC NSCLC
786-0 renal = test system: 786-0 renal
COLO 205 colon = test system: COLO 205 colon
DU-145 prostate = test system: DU-145 prostate

| SMILES | growth (NCI-H226 lung) | growth (NCI-H322M lung) | growth (HOP-62 NSCLC) | growth (NCI-H460 lung) | growth (HOP-92 NSCLC) | growth (NCI-H522 lung) | growth (A549/ATCC NSCLC) | growth (786-0 renal) | growth (COLO 205 colon) | growth (DU-145 prostate) |
| --- | --- | --- | --- | --- | --- | --- | --- | --- | --- | --- |
| CNC(=O)c1cc(-c2ccc(NC(=O)Nc3ccc(N4CCN(C)CC4)c(C(F)(F)F)c3)cc2)nc2cccnc12 | 84.6% | -78.4% (active) | -78.3% (active) | -76.3% (active) | 79.5% | -71.9% (active) | -81.9% (active) | -97.1% (active) | -41% (active) | -81.7% (active) |
| C#Cc1nc(C2=C(C)C(O)/C(=N/O)C2)cs1 (stereo not given) | 107% | 102% | 111% | 104% | 41.8% | 15.5% | 96.5% | -92.2% (active) | 128% | 87% |
| CC(C)(O)c1cncc(-c2ccc3ncnc(N4CCc5cc(F)c(Cl)cc54)c3c2)c1 | 23.7% | -0.361% (active) | 30.2% | 17.2% | -6.69% (active) | 18.5% | 15.8% | 11.7% | 30.1% | 14.4% |
| N#Cc1nc(-c2ccccc2)oc1S(=O)(=O)N1CCN(CCc2ccccn2)CC1 | 98.1% | 95.6% | 109% | 100% | 38.1% | -66% (active) | 103% | 8.4% (active) | 30.1% | 75.4% |
| O=C1Nc2cc(Cl)ccc2/C1=C\c1ccc(OCc2ccc(Br)cc2F)cc1 | -50.9% (active) | -23.8% (active) | -21.1% (active) | -82.4% (active) | -58.5% (active) | -28.2% (active) | -28.9% (active) | -92.5% (active) | 12.4% | -13.2% (active) |
| O=C(Oc1ccc2ccc(=O)oc2c1)c1ccc(Cl)cc1 | 104% | 99% | 108% | 103% | 95.2% | 105% | 94.2% | 100% | 114% | 108% |
| COc1ccc(-c2nc3ccc(-c4nnc(SCC(=O)Nc5ccc(C(=O)/C=C/c6ccc(Cl)cc6)cc5)o4)cc3[nH]2)cc1OC | 98.5% | 95.8% | 103% | 103% | 105% | 98.4% | 103% | 103% | 116% | 109% |
| CCOC(=O)c1c(Nc2ccccc2)nn2c(-c3ccco3)c(C#N)cnc12 | 76.9% | 96.8% | 95.6% | 93.1% | 68% | 82.6% | 95.2% | 67.2% | 98.6% | 87.9% |
| COc1cc(-c2nc3ccc(-c4nnc(SCC(=O)Nc5ccc(C(C)=O)cc5)o4)cc3[nH]2)cc(OC)c1OC | 105% | 99.5% | 98.7% | 103% | 92.5% | 99.5% | 99.9% | 106% | 110% | 115% |
| CNC(=O)c1cc(-c2ccc(NC(=O)Nc3ccc(N4CCOCC4)c(C(F)(F)F)c3)cc2)nc2cccnc12 | 54.8% | 71.7% | 80.6% | 23.9% | 57.2% | 65.5% | 51.6% | 25.9% | 84.7% | 69.6% |
| COc1cc2nc(-c3ccc(C(F)(F)F)cc3)cc(OCCCNCC3CCCO3)c2cc1OC (stereo not given) | 54.3% | 57.2% | 53.8% | 21.8% | 26.3% | 41.8% | 37.3% | -55.2% (active) | 23.3% | 36.7% |
| O=C1Nc2cc(Cl)ccc2/C1=C\c1ccc(OCc2ccc([N+](=O)[O-])cc2)cc1 | 81% | 75.1% | 79.8% | 59.9% | 45.8% | 66.9% | 78% | 51% | 92.9% | 79.9% |
| Fc1ccc(-c2nc(C(Cl)Cl)nc3cc(-c4ccccc4)nn23)cc1 | 74.7% | -41.6% (active) | -19.5% (active) | -67.6% (active) | 12.8% | -41.4% (active) | -45.1% (active) | 70% | -76.3% (active) | -18.2% (active) |
| CCOC(=O)c1c(Nc2ccccc2)nn2c(N)c(C#N)c(-c3ccc(OC)cc3)nc12 | 42.3% | 95.5% | 61.3% | 61.5% | 47% | 83.3% | 69% | 32.8% | 96.3% | 66.3% |
| CCOC(=O)c1c(Nc2ccccc2)nn2c(N)c(C#N)c(-c3ccc(Cl)cc3)nc12 | 42.1% | 77.4% | 53.9% | 12.1% | 43.2% | 72.3% | 46% | 38.7% | 69.4% | 62% |
| COc1ccc([C@@H]2c3[nH]c4ccccc4c3CC3C(=O)N(C4CCN(Cc5c(F)cccc5F)CC4)CC(=O)N32)c(OC)c1 (stereo not given in full) | 57% [5.26 µM] | 83.4% [5.26 µM] | 54.8% [5.26 µM] | 65.7% [5.26 µM] | 18.8% [5.26 µM] | 67.6% [5.26 µM] | 50% [5.26 µM] | -35.9% [5.26 µM] (active) | 58.3% [5.26 µM] | 70.7% [5.26 µM] |
| CN1CCc2c(sc3ncnc(N/N=C/c4ccc(Cl)c(Cl)c4)c23)C1 | 56.9% | -3.96% (active) | 69.7% | 0.478% (active) | 37.4% | 89.9% | 21.8% | -57.1% (active) | 36.1% | 48.9% |
| C#C[C@]1(O)CC[C@H]2[C@@H]3CC=C4c5sc(Nc6ccc(Cl)cn6)nc5CC[C@]4(C)[C@H]3CC[C@@]21C | 77.1% | 82.3% | 34.8% | 28.3% | 59.5% | 67.7% | 50.3% | -78.8% (active) | 88.8% | 63.4% |
| CCOC(=O)c1sc(NCC(=O)Nc2cccc([N+](=O)[O-])c2)c(C(=O)OCC)c1C | -33.7% (active) | -8.8% (active) | -12.9% (active) | 2.96% (active) | -19.5% (active) | -41.5% (active) | -38.1% (active) | -12.4% (active) | -33.4% (active) | -6.75% (active) |
| COc1cccc(N2CCN(c3ncnc4c3[nH]c3ccc(F)cc34)C[C@@H]2C)c1 | -60.5% (active) | -39.9% (active) | -54.2% (active) | -17.2% (active) | -27.1% (active) | -91.8% (active) | 2.18% (active) | -58.5% (active) | -88.5% (active) | -67.3% (active) |
| Nc1ncc(-c2ccc3ncnc(N4CCc5cc(F)c(Cl)cc54)c3c2)cc1CO | 18.9% | -2.33% (active) | 9.91% (active) | 6.98% (active) | -13.2% (active) | -18% (active) | 3.94% (active) | 4.92% (active) | -21.9% (active) | 11.3% |
| CCOC(=O)c1csc(NC(=O)CSc2nc3sc4c(c3c(=O)n2-c2ccc(Cl)cc2)CCCC4)n1 | 101% | 101% | 101% | 100% | 77.8% | 93.3% | 98.6% | 103% | 133% | 107% |
| Clc1ccc(Cc2nnc3sc(-c4cccnc4)nn23)cc1 | 93% | 87.8% | 107% | 103% | 91.9% | 89.5% | 98.2% | 92.6% | 115% | 101% |
| COc1cc(-c2nc3ccc(-c4nnc(SCC(=O)Nc5ccc(C(=O)/C=C/c6ccc(Cl)cc6)cc5)o4)cc3[nH]2)cc(OC)c1OC | 91.7% | 96.2% | 101% | 105% | 82.2% | 92.6% | 101% | 90.8% | 108% | 104% |
| O=c1[nH]c2ccccc2cc1CSc1ccccc1Nc1nccc(-c2ccc(C(F)(F)F)cc2)n1 | 56.8% | 90.5% | 78.5% | 40.8% | 20.5% | 80% | 57.6% | 45.4% | 104% | 73.4% |
| Cc1nc(-c2cc3ccccc3oc2=O)ccc1C(=O)/C=C/c1ccc(Cl)c(Cl)c1 | 108% | 104% | 107% | 100% | 95.4% | 98.9% | 107% | 99.3% | 113% | 102% |
